High-throughput results from PubChem.
The list is not random: actives were taken first. Their share in the collection is about 2.2%.
NPR1 activator – GC-A (human) enzyme activation | P16066 | HEK293 GC-A cells, cGMP TR-FRET, EC30 ANP; 0% at EC30 ANP, 100% saturating ANP | activation, % at 10 µM | 370,000 compounds, 0.14% hits | AID 1671463; in the data active = activation above about 40%
ADAM17 inh – inhibitors of human ADAM17; P78536; recombinant ADAM17, EDANS/DABCYL FRET peptide cleavage; inhibition, % at 6.95 µM; 370,000 compounds, 0.83% hits;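 active = inhibition above the mean of compounds lying between control limits plus 3 SD, set per campaign, cut at about 8.5% in these data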;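 note: 0% = DMSO-only wells as the low control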
ADAM10 inh – inhibitors of human ADAM10; recombinant ADAM10, EDANS/DABCYL FRET peptide cleavage, 3 h; inhibition, % at 7 µM; 370,000 compounds, 0.62% hits;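 active = inhibition above a per-campaign cutoff equal to the mean of compounds falling between control-based bounds plus 3 SD, cut at about 20% in these data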;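 note: 0% = DMSO wells while the 100% control is not disclosed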
Target sequence (O14672 214-748 limits assumed): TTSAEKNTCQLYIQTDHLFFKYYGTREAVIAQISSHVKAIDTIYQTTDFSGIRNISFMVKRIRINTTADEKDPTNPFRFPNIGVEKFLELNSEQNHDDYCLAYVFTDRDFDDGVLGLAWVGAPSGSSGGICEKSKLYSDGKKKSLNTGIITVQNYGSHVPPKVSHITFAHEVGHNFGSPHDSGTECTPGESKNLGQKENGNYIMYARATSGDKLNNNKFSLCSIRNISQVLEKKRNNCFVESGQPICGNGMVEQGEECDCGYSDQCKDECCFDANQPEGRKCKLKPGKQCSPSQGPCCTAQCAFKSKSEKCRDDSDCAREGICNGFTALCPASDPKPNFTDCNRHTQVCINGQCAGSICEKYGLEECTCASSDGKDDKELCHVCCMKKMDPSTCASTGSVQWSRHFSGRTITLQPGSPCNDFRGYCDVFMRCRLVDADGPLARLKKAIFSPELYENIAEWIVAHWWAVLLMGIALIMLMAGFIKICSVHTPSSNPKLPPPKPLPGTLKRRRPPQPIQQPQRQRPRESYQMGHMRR
NPR2 activator – GC-B (human) receptor activation. HEK293-GC-B cells, CNP EC30, cGMP TR-FRET; 0% at EC30 CNP, 100% saturating CNP. P20594. 370,000 compounds, 0.11% hits. activation, % at 10 µM. AID 1920062;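 active = activation at 10 µM reaching about 35% in either raw or pattern-adjusted values, limit read from the data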
KLK7 zymogen act – activators of human kallikrein-7 zymogen; activation, % at 7 µM; purified proKLK7, EDANS-DABCYL substrate fluorescence; 100% is mature enzyme control, 0% vehicle; 370,000 compounds, 0.9% hits; P49862;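 active = activation above the mean of all tested compounds plus 3 SD, computed per campaign excluding outliers beyond control limits, cut at about 13% in these data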
ADAM10 confirm – human ADAM10 inhibition, confirmation; shares compounds with ADAM10 inh; ADAM10 QFRET peptide cleavage, EDANS fluorescence; inhibition, % at 6.95 µM; 2,100 compounds, 1% hits; AID 743208;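 active = inhibition above about 20% chosen separately for each screening run, limit read from the data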;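 note: 0% = DMSO wells and 100% = marimastat wells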
ADAM17 counter – ADAM17 inhibition, counter-screen for ADAM10 exosite hits; shares compounds with ADAM10 inh; ADAM17 QFRET peptide cleavage, EDANS fluorescence; inhibition, % at 6.95 µM; 2,100 compounds, 0.5% hits;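 active = mean triplicate inhibition above the solvent-only control wells' mean plus 3 SD, cut at about 12% in these data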;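 note: 0% = DMSO wells and 100% = marimastat wells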
The depositor's hits bear a star; x = not tested or not shown.

SMILES | NPR1 activator | ADAM17 inh | ADAM10 inh | NPR2 activator | KLK7 zymogen act | ADAM10 confirm | ADAM17 counter
C=C(C)COc1ccc(-c2[nH]ncc2Oc2cccc(OC)c2)c(O)c1 | 9 | 8 | 27* | 14 | 0 | 15 | 5
Cc1ccc(OCC(=O)NNC(=O)C(=O)NC(C)(C)C)cc1 | 0 | 6 | 21* | 1 | 0 | 0 | 0
C/C(=N\N=C(/N)SC1CC(=O)N(c2cccc(Cl)c2)C1=O)c1cccs1 (stereo not given) | -7 | 8 | 27* | -1 | -1 | 5 | 2
Cc1ccc(C)c(-n2c3nc(=O)[nH]c(=O)c-3cc3cc([N+](=O)[O-])ccc32)c1 | -2 | -38 | -126 | -1 | 2 | x | x
COc1ccc(C(=O)OCCN(C)C2CN(Cc3cn(Cc4cccc(F)c4)nn3)S(=O)(=O)C2)cc1OC (stereo not given) | 2 | -7 | -12 | -1 | 0 | x | x
COC(=O)c1ccc2nc(-c3ccccc3)c(Cc3ccccc3)n2c1 | 20 | -18 | -64 | 27 | -5 | x | x
COc1cc(Sc2ccc(C)cc2)c(OC)cc1N | 4 | -1 | 30* | -4 | 0 | 2 | 1
Cc1nc2ccc([N+](=O)[O-])cc2c(=O)n1Cc1ccc([N+](=O)[O-])cc1 | -4 | -8 | -1 | -8 | -1 | x | x
O=C(c1cccc(Cl)c1)N1CCC(=O)N([C@H](COCc2cccc(Cl)c2)Cc2ccccc2)CC1 | -9 | 7 | 20* | -8 | 0 | 4 | 1
C[C@@H]1O[C@@H](n2c3ccc(Cl)cc3c3ccc4c5cc(Cl)ccc5[nH]c4c32)[C@H](O)[C@H](O)[C@H]1O | 1 | -22 | -69 | 0 | 1 | x | x
CNc1nc(NCc2ccccc2)c2sccc2n1 | 11 | -9 | -34 | 1 | 0 | x | x
N#Cc1nc(Nc2cc(F)cc(F)c2)c2ncn(CC(F)F)c2n1 | 14 | -1 | 5 | -9 | 0 | x | x
CC(C)(C)c1ccc(OCCC(=O)Nc2cccc(S(=O)(=O)N3CCCCC3)c2)cc1 | 3 | 5 | 24* | 2 | -1 | 10 | 3
C=CS(=O)(=O)N(Cc1ccccc1)[C@H](CO)CC(C)C | 0 | 2 | 7 | 4 | 0 | x | x
CCCCn1c(N)c(N(CCC(C)C)C(=O)c2ccc(N3CCCC3=O)cc2)c(=O)[nH]c1=O | 0 | -3 | 63* | -1 | 0 | 4 | 3
N[C@H](C(=O)Nc1ccc(Cl)cc1C(=O)c1ccc[nH]1)c1ccccc1 | -8 | -6 | -11 | -16 | x | x | x
O=C(Nc1cc(Sc2ccccn2)cc([N+](=O)[O-])c1)c1cccc(Cl)c1 | -8 | 7 | 20* | -5 | -1 | 7 | 3
O=S1(=O)c2c(cccc2N2CCSCC2)Oc2ccccc2CN1Cc1cn(Cc2ccccc2C(F)(F)F)nn1 | -3 | 8 | 4 | -5 | -5 | x | x
COc1ccc(N2C(=O)CSC23C(=O)N2c4c(cccc43)C(C)=CC2(C)C)cc1 (stereo not given) | -31 | 9 | 22* | -20 | 0 | 2 | 0
Cc1cc(C)cc(C(=O)OCCN(C)C2CN(Cc3cn(Cc4ccccc4F)nn3)S(=O)(=O)C2)c1 (stereo not given) | 1 | 2 | 3 | -3 | 1 | x | x
Cc1[nH]nc(-c2ccc(O)cc2O)c1-c1ccc(Cl)cc1 | 70* | 7 | 20* | -8 | 0 | 2 | 0
CCOC(=O)c1ccc(NC(=O)c2ccc(NC(=O)c3ccccc3)cc2)cc1 | 2 | -5 | -8 | 2 | 0 | x | x
CC(C)C[C@@H](CN1CCCC1CN1C(=S)NC[C@@H]1Cc1ccc(O)cc1)N1C[C@H](Cc2ccc(O)cc2)N(CCc2ccccc2)C1=S (stereo not given in full) | -3 | 11* | 33* | 2 | 0 | 14 | 3
COc1cccc(-c2csc(N3CCN(CC(=O)NNC(=O)c4ccc(Cl)cc4)CC3)n2)c1 | -5 | 5 | 20* | 0 | 0 | 0 | 0
CCC(CO)Oc1cc(NCc2ccc(Cl)cc2Cl)c2ncn(C(C)C)c2c1 (stereo not given) | 0 | 7 | 22* | -2 | 0 | 5 | 0
CCOC1=C2[C@@H](CN(S(=O)(=O)c3ccc(C)cc3)[C@H]2c2cccc3ccccc23)[C@H]2C(=O)N(c3ccccc3)C(=O)[C@H]2C1 | 5 | 6 | 21* | 6 | 1 | 10 | 3
